Screening results (PubChem)
Bead autofluor – counter-screen for toxin protease inhibitors: compound fluorescence; compound autofluorescence counterscreen, microsphere flow cytometry; stronger effect = higher value; hit rate 3.1% among 360,000; AID 624483; fluorescence intensity (test concentration not listed); in the data active = fluorescence intensity above about 16000; inconclusive = no clear call, values can overlap the other calls
Anthrax LF prot – blocks Bacillus anthracis lethal factor protease. P15917. multiplex microsphere protease cleavage assay, LF. inhibition, % at 10 µM. hit rate 0.12% among 360,000. AID 588501
BoNT-A LC inh2 – BoNT A light chain protease inhibition; hit rate 0.17% among 360,000; inhibition, % at 10 µM; AID 588499; multiplex microsphere protease substrate cleavage, flow cytometry
BoNT F protease – BoNT F light chain protease inhibition | Multiplex microsphere protease cleavage assay, flow cytometry | inhibition, % at 10 µM | hit rate 0.22% among 360,000 | AID 588497; in the data active = inhibition above about 35%, passing the limit was not always enough; inconclusive = no clear call, values can overlap the other calls
MazEF act – increases E. coli MazEF RNase cleavage of RNA; P0AE70; FAM/BHQ RNA-DNA oligo cleavage fluorescence, 5 h; activation, % at 20 µM; hit rate 0.32% among 350,000; AID 504720; in the data active = activation above about 50%
Target sequence (P0AE70 whole entry, looked up): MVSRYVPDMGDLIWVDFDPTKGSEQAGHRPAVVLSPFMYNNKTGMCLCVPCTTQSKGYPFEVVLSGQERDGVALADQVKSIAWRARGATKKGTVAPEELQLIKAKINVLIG
A number is an active result; – = inactive; ? = inconclusive; · = no result given. Compounds with a hit are over-represented: about 3.6% of the library has one in this group of screens. Rule as the data show it, unless noted: active = inhibition above about 30%; inconclusive = no clear call, values can overlap the other calls; inactive = below that.

SMILES	Bead autofluor	Anthrax LF prot	BoNT-A LC inh2	BoNT F protease	MazEF act
Cc1ccc(Cn2cccc(-c3nc4ccccc4s3)c2=O)cc1	–	–	–	–	74
CC(C)(C)c1ccc(S(=O)(=O)Nc2ccc(C(O)(C(F)(F)F)C(F)(F)F)cc2)cc1	–	–	–	–	·
COc1ccccc1NC(=O)Nc1nnc(CC(=O)Nc2ccccc2C)s1	–	–	–	–	–
O=S(=O)(c1cccs1)N1CCN(c2ncccn2)CC1	–	–	–	–	–
Cc1cc(N(CN2CCCC2=O)C(=O)c2ccc(F)cc2)no1	20214	–	–	–	–
Cc1cccc(C)c1Nc1nnc(SCc2cc([N+](=O)[O-])cc3c2OCOC3)s1	16667	–	–	–	–
COc1ccc(S(=O)(=O)NC(=O)C2(C)CCN2C(=O)Cc2cc(C)cc(C)c2)cc1 (stereo not given)	–	–	–	–	·
COc1ccc(S(=O)(=O)NCc2cccnc2)cc1OC	–	–	–	–	–
CCCC[C@@H]1C=C(C(=O)O)[C@H](c2ccc(Br)cc2)N1S(=O)(=O)c1ccc(C)cc1	–	–	–	–	–
N#C/C(=C/c1ccc(-c2cc([N+](=O)[O-])ccc2Cl)o1)C(N)=O	–	–	–	–	–
CCc1ccc(CNn2cnnc2SCC(=O)NC(C)(C)C)cc1	16664	–	–	–	–
Cc1ccc2nc(NC(=O)CNS(=O)(=O)c3ccc(Br)s3)sc2c1	21835	–	–	–	–
Cn1cc(C(=O)NC2CCCCC2)c(=O)c2cc(S(=O)(=O)N3CCCC3)ccc21	–	–	–	–	–
Cc1c(C(=O)OCC(=O)N2CC(=O)Nc3ccccc32)oc2ccccc12	–	–	–	–	–
COc1ccccc1NC(=O)c1cccs1	16647	–	–	–	–
FC(F)(F)c1ccc(Oc2ccc3c(C(F)(F)F)cc(C(F)(F)F)nc3n2)cc1	22830	–	–	–	–
CCn1c(Cn2nnc(-c3ccccc3)n2)nnc1SCC(=O)Nc1cccc(C(C)=O)c1	–	–	–	–	–
Cc1cc(Nc2cnc3ccccc3n2)n(-c2ccccc2)n1	17464	–	–	–	–
COCC(C)NC(=O)c1ccc2nc(-c3ccccc3)c(-c3ccccc3)nc2c1 (stereo not given)	–	–	–	?	–
COc1ccc(Oc2ncc(CN3CCN(c4ccccc4)CC3)s2)cc1	?	–	–	?	–
COC(=O)Cn1cnc2c(C#N)c3n(c2c1=O)CCCCC3	23066	–	–	–	–
CCOC(=O)[C@]12CCC=C1N(Cc1ccccc1)C(=O)[C@H](CC(=O)NCc1ccc(OC)c(OC)c1)C2	–	–	–	–	·
COc1ccc(NC(=O)CN2CCN(S(=O)(=O)c3ccc(Cl)cc3)CC2)cc1	22877	–	–	–	–
Cc1ccc(S(=O)(=O)/N=C(\N)Nc2nc(C)c3cc(C)ccc3n2)cc1	21184	–	–	–	–
Cc1ccc(S(=O)(=O)CCC(=O)Nc2nnc(-c3ccccc3S(C)(=O)=O)o2)cc1	–	–	–	–	–
SMILES	Bead autofluor	Anthrax LF prot	BoNT-A LC inh2	BoNT F protease	MazEF act
Cc1ccc2oc(C(=O)N3CCN(Cc4ncccc4C)CC3)c(C)c2c1	–	–	–	–	–
Cc1snc(SCC(=O)c2ccc(Cl)cc2)c1C#N	22846	–	?	–	–
CN(CC(=O)Nc1ccc(N2CCOCC2)cc1)C(=O)CCNC(=O)c1ccc(Br)cc1	?	–	–	–	–
O=C(NCc1ccccc1)C1CC2CCCC(C1)C2=O (stereo not given)	17138	–	?	–	–
Cc1cc(-c2ccccc2)nc(N/N=C/c2ccco2)n1	24412	–	–	–	–
COc1ccccc1C(CNC(=O)c1cccc(S(=O)(=O)Nc2ccc(F)cc2)c1)N1CCCC1 (stereo not given)	25818	–	–	–	–
CC(C)C(=O)Nc1ccnc(-c2cccnc2)n1	22732	–	–	–	–
O=C(Nc1c(Cl)cccc1Cl)c1cc(=O)n(Cc2ccccc2)c(=O)[nH]1	21337	–	?	–	–
Cc1ccc(-c2nc(CCN3C(=O)c4ccccc4C3=O)cs2)cc1	23490	–	?	–	–
CN(C)c1ccc(-c2sc(Nc3ccccc3)n[n+]2-c2ccc(F)cc2)cc1	–	–	–	–	–
O=C(c1ccc(Br)cc1)C1CCc2occc2C1=O (stereo not given)	22206	–	–	–	–
COc1cc(-c2nc(CN3CCN(C(=O)c4ccco4)CC3)c(C)o2)ccc1F	–	–	–	–	–
Cc1ccc(C(C)C)c(OCCCN2C(=O)NC(C)(C)C2=O)c1	–	–	–	–	–
CC1CCC(NS(=O)(=O)c2ccc(N3CCCC3=O)cc2)CC1 (stereo not given)	·	·	·	·	–
Cc1ccccc1CN(c1ccc(C(=O)NCc2cccnc2)cc1)S(C)(=O)=O	–	–	–	–	–
COCCn1c(N)c(S(=O)(=O)c2cccs2)c2nc3ccccc3nc21	–	–	–	–	–
COc1cccc(OCc2nnc(SCC(=O)NCc3ccco3)n2CCc2ccccc2)c1	20143	–	–	–	–
O=C(CCC1CCCC1)Nc1ccccc1-c1ccccc1	–	–	–	–	–
O=C(Nc1ccc(Cl)cc1)N1CCC(c2ccccc2)C1 (stereo not given)	–	–	–	–	–
Cc1nc(Sc2ccccc2)c(C#N)c(C)c1[N+](=O)[O-]	–	30	–	?	–
COCCCNCCCCOc1c(Cl)cc(C)cc1Br	22891	–	?	–	–
CCOc1ccc(-n2c(O)c(/C=C3\C=Nc4ccccc43)c(=O)[nH]c2=O)cc1	–	–	–	–	120.0
N#Cc1c(N)c(C(=O)c2ccccc2)n2c1CCC2	23949	–	–	–	–
COc1cc(C(=O)NCCOc2ccc(C)c(C)c2)cc(OC)c1OC	–	–	–	–	–
Cn1nc(C2CC2)cc1NC(=O)C1(C)CCN1C(=O)CCc1ccccc1 (stereo not given)	–	–	–	–	·
SMILES	Bead autofluor	Anthrax LF prot	BoNT-A LC inh2	BoNT F protease	MazEF act
CCCNC(=O)NCCc1ccncc1	–	–	–	–	–
C=C(C)C1CC=C(C)/C(=N/NC(=O)COc2ccccc2Cl)C1 (stereo not given)	–	–	–	–	–
Cc1ccc(OCCSc2nnc(-c3ccncc3)n2C)cc1	22301	–	–	–	–
CC(=O)c1cc(F)c(N2CCN(c3ccc([N+](=O)[O-])cc3F)CC2)cc1C	20270	–	–	–	–
O=C(Nc1ccc(N2CCOCC2)cc1)c1csc([C@@H]2O[C@H](CO)[C@H](O)[C@H](O)[C@H]2O)n1	–	–	–	–	·
C/C(=N\NC(=O)Cc1ccc(Cl)cc1)c1ccc(F)cc1	–	–	–	35	–
CCOC(=O)c1cnn(-c2c(Cc3ccccc3)c(C)nc3c(-c4ccccc4)c(C)nn23)c1N	22024	–	–	–	–
COc1ccc(CN2C(=O)c3cccnc3C2=O)cc1S(=O)(=O)N(C)c1cccc(C)c1	–	–	–	–	–
COc1ccc(-c2csc(Nc3ccc(Oc4ccccc4)cc3)n2)cc1	–	–	–	–	·
